Compounds without any hit were thinned out: in the full panel of roughly 79,000, 15% have a hit. Values without a mark were called inactive. Activity calls are given as the source filed them. Rule as the data show it: active = growth inhibition above about 70%; inactive = the rest.

A short description of experiment [1]: NCI Yeast Anticancer Drug Screen. Data for the rad50 strain (AID 155).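 Also: 0% = growth of vehicle-only cultures of the same strain.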 The note with it: S. cerevisiae rad50 strain growth inhibition, stronger effect = higher value. The essentials: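 Inhibition values express reduced yeast growth in compound-treated cultures relative to vehicle-treated controls.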
Experiment [2] is described as follows: NCI Yeast Anticancer Drug Screen. Data for the mec2-1 strain (AID 157). The settings on record: S. cerevisiae mec2-1 strain, stronger effect = higher value. The essentials: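 Strain: mec2-1 (DNA repair/cell cycle alteration). Compound exposure, then growth measured; inhibition expressed relative to vehicle.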
A short description of experiment [3]: NCI Yeast Anticancer Drug Screen. Data for the sgs1 mgt1 strain (AID 161).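 Also: 0% = growth of cultures given vehicle only.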 The settings on record: S. cerevisiae sgs1 mgt1 strain, stronger effect = higher value. The essentials:
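Mutant yeast exposed to compound; growth scored against vehicle-only wells.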

A short description of experiment [4]: NCI Yeast Anticancer Drug Screen. Data for the cln2 rad14 strain (AID 165).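 Also: 0% = growth equal to vehicle treated cultures.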 The settings on record: S. cerevisiae cln2 rad14 strain, stronger effect = higher value. The essentials:
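Compounds are applied to the cln2 rad14 yeast strain, and growth is then compared with that of vehicle-treated cultures to give inhibition.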

The nature of experiment [5]: NCI Yeast Anticancer Drug Screen. Data for the bub3 strain (AID 167). The note with it: S. cerevisiae bub3 mutant strain, stronger effect = higher value. An outline of the steps:
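Steps: expose the mutant yeast strain to compound; grow alongside vehicle-treated cultures; measure growth; express inhibition against the vehicle cultures.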

The nature of experiment [6]: NCI Yeast Anticancer Drug Screen. Data for the mlh1 rad18 strain (AID 175). The note with it: S. cerevisiae mlh1 rad18 strain growth inhibition, stronger effect = higher value. An outline of the steps: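 Read-out is yeast growth inhibition, calculated against vehicle-only controls. The compound was applied to a strain engineered with DNA damage repair alterations.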
The mark [7] stands for this setting: at 5.0 µM (retest, dose inferred, filed as 0.5).
[8] abbreviates: at 50.0 µM (retest, dose inferred, filed as 5.0).

For `COC(=O)c1ccccc1NC(=S)NN(C)C`, the growth inhibition in experiment [1] (setting [7]) was 13%; in experiment [1] (setting [8]), 20%; in experiment [1] (at 50.0 µM), -0.25%; in experiment [2] (setting [7]), 7%; in experiment [2] (setting [8]), 17%; in experiment [2] (at 50.0 µM) it was -14.3%. Further, the growth inhibition in experiment [3] (setting [7]) was -5%; in experiment [3] (setting [8]) it was 16%; in experiment [3] (at 50.0 µM) it was -8.9%; in experiment [4] (setting [7]), 9%; in experiment [4] (setting [8]), 11%; in experiment [4] (at 50.0 µM), 18.2%. Also, the growth inhibition in experiment [5] (setting [7]) is -20%; in experiment [5] (setting [8]) it was 36%; in experiment [5] (at 50.0 µM) it was 3.85%; in experiment [6] (setting [7]) it was 16%; in experiment [6] (setting [8]), 28%; in experiment [6] (at 50.0 µM) it was -2%.

On to `O=c1cccc(C2CCc3cc(O)ccc3C2)[nH]1` (stereo not given), for which the growth inhibition in experiment [1] (setting [7]) was -5%; in experiment [1] (setting [8]) it was 3%; in experiment [1] (at 50.0 µM), -2.85%; in experiment [2] (setting [7]), 3%; in experiment [2] (setting [8]) it was 1%; in experiment [2] (at 50.0 µM), 3.35%. For the same compound, the growth inhibition is -3% in experiment [3] (setting [7]); 4% in experiment [3] (setting [8]); -5.05% in experiment [3] (at 50.0 µM); 1% in experiment [4] (setting [7]); -18% in experiment [4] (setting [8]); 22.6% in experiment [4] (at 50.0 µM). For the same compound, the growth inhibition in experiment [5] (setting [7]) is -3%; in experiment [5] (setting [8]) it was -11%; in experiment [5] (at 50.0 µM), -11.3%; in experiment [6] (setting [7]), -6%; in experiment [6] (setting [8]), 5%; in experiment [6] (at 50.0 µM), 13.2%.

Take `CCOC(=O)C1=NNC(C(=O)c2ccccc2)C1c1ccccc1` (stereo not given): the growth inhibition in experiment [1] (setting [7]) was 3%; in experiment [1] (setting [8]), 49%; in experiment [1] (at 50.0 µM), 33.2%; in experiment [2] (setting [7]) it was 10%; in experiment [2] (setting [8]), 55%; in experiment [2] (at 50.0 µM), 19.6%. The growth inhibition in experiment [3] (setting [7]) was 20%; in experiment [3] (setting [8]), 83% (active); in experiment [3] (at 50.0 µM), 81.2% (active); in experiment [4] (setting [7]), 4%; in experiment [4] (setting [8]) it was 19%; in experiment [4] (at 50.0 µM), -20.3%. Further, the growth inhibition in experiment [5] (setting [7]) is 8%; in experiment [5] (setting [8]), 40%; in experiment [5] (at 50.0 µM) it was 81.8% (active); in experiment [6] (setting [7]), 12%; in experiment [6] (setting [8]), 82% (active); in experiment [6] (at 50.0 µM), 68.8%.

`O=C(OCc1ccccc1CN1CCOCC1)c1cccc(Br)c1`: the growth inhibition is 2% in experiment [1] (setting [7]); 32% in experiment [1] (setting [8]); 43.5% in experiment [1] (at 50.0 µM); -4% in experiment [2] (setting [7]); 3% in experiment [2] (setting [8]); 9.4% in experiment [2] (at 50.0 µM). The growth inhibition in experiment [3] (setting [7]) was -4%; in experiment [3] (setting [8]) it was 82% (active); in experiment [3] (at 50.0 µM) it was 82.8% (active); in experiment [4] (setting [7]), -5%; in experiment [4] (setting [8]), -3%; in experiment [4] (at 50.0 µM) it was -4.15%. Further, the growth inhibition is 2% in experiment [5] (setting [7]); 42% in experiment [5] (setting [8]); 52.2% in experiment [5] (at 50.0 µM); 21% in experiment [6] (setting [7]); 40% in experiment [6] (setting [8]); 6.65% in experiment [6] (at 50.0 µM).

For the compound `CSC(=Nc1ccccc1)NC(=O)Nc1ccc(Cl)cc1`, the growth inhibition was -8% in experiment [1] (setting [7]); -11% in experiment [1] (setting [8]); -1.45% in experiment [1] (at 50.0 µM); 5% in experiment [2] (setting [7]); -15% in experiment [2] (setting [8]); 5% in experiment [2] (at 50.0 µM). Also, the growth inhibition in experiment [3] (setting [7]) is -34%; in experiment [3] (setting [8]), -17%; in experiment [3] (at 50.0 µM), -2.1%; in experiment [4] (setting [7]) it was -18%; in experiment [4] (setting [8]), -17%; in experiment [4] (at 50.0 µM) it was -31.2%. In addition, the growth inhibition is -22% in experiment [5] (setting [7]); -4% in experiment [5] (setting [8]); 2.55% in experiment [5] (at 50.0 µM); -7% in experiment [6] (setting [7]); -5% in experiment [6] (setting [8]); 3.15% in experiment [6] (at 50.0 µM).

In the case of `CCCCC(C)(C)OC(=O)Nc1ccc(Br)cc1`, the growth inhibition in experiment [1] (setting [7]) was 0%; in experiment [1] (setting [8]) it was 95% (active); in experiment [1] (at 50.0 µM), 96.3% (active); in experiment [2] (setting [7]), -14%; in experiment [2] (setting [8]) it was 94% (active); in experiment [2] (at 50.0 µM), 86.2% (active). The growth inhibition in experiment [3] (setting [7]) is -8%; in experiment [3] (setting [8]) it was 95% (active); in experiment [3] (at 50.0 µM) it was 97.8% (active); in experiment [4] (setting [7]) it was 43%; in experiment [4] (setting [8]), 96% (active); in experiment [4] (at 50.0 µM) it was 84.2% (active). Also, the growth inhibition was -8% in experiment [5] (setting [7]); 93% (active) in experiment [5] (setting [8]); 35.5% in experiment [5] (at 50.0 µM); -2% in experiment [6] (setting [7]); 96% (active) in experiment [6] (setting [8]); 97.4% (active) in experiment [6] (at 50.0 µM).

As for `CCOC(=O)CNC(=O)CNC(=O)CNC(c1ccccc1)(c1ccccc1)c1ccccc1`, the growth inhibition was -8% in experiment [1] (setting [7]); 56% in experiment [1] (setting [8]); 66.5% in experiment [1] (at 50.0 µM); 41% in experiment [2] (setting [7]); 69% in experiment [2] (setting [8]); 60.3% in experiment [2] (at 50.0 µM). In addition, the growth inhibition in experiment [3] (setting [7]) is -13%; in experiment [3] (setting [8]) it was 81% (active); in experiment [3] (at 50.0 µM), 55.1%; in experiment [4] (setting [7]) it was -10%; in experiment [4] (setting [8]), 26%; in experiment [4] (at 50.0 µM) it was 68.8%. Further, the growth inhibition in experiment [5] (setting [7]) was -1%; in experiment [5] (setting [8]), 61%; in experiment [5] (at 50.0 µM), 38.4%; in experiment [6] (setting [7]), 15%; in experiment [6] (setting [8]) it was 83% (active); in experiment [6] (at 50.0 µM), 63.7%.

`CCc1cccc(C)c1NC(=O)C1=C(C)NC(C)=C(C(=O)Nc2c(C)cccc2CC)C1c1ccc2c(c1)OCO2`: the growth inhibition in experiment [1] (setting [7]) is 32%; in experiment [1] (setting [8]) it was 32%; in experiment [1] (at 50.0 µM), 91.2% (active); in experiment [2] (setting [7]) it was 27%; in experiment [2] (setting [8]), 27%; in experiment [2] (at 50.0 µM), 89.3% (active). Moreover, the growth inhibition in experiment [3] (setting [7]) is 33%; in experiment [3] (setting [8]), 33%; in experiment [3] (at 50.0 µM), 89.6% (active); in experiment [4] (setting [7]) it was 20%; in experiment [4] (setting [8]), 20%; in experiment [4] (at 50.0 µM), 84.2% (active). The growth inhibition in experiment [5] (setting [7]) was 26%; in experiment [5] (setting [8]) it was 26%; in experiment [5] (at 50.0 µM), 90% (active); in experiment [6] (setting [7]) it was 37%; in experiment [6] (setting [8]) it was 37%; in experiment [6] (at 50.0 µM), 87.2% (active).

Regarding `CC(C)(C)c1ccc2c(c1)C(O)(c1ccccc1)C1OC1(C(C)(C)C)C2=O` (stereo not given), the growth inhibition in experiment [1] (setting [7]) is 10%; in experiment [1] (setting [8]), 85% (active); in experiment [1] (at 50.0 µM), 96.2% (active); in experiment [2] (setting [7]) it was 9%; in experiment [2] (setting [8]), 82% (active); in experiment [2] (at 50.0 µM) it was 94.5% (active). In addition, the growth inhibition in experiment [3] (setting [7]) is 16%; in experiment [3] (setting [8]), 82% (active); in experiment [3] (at 50.0 µM), 79.3% (active); in experiment [4] (setting [7]) it was 4%; in experiment [4] (setting [8]), 87% (active); in experiment [4] (at 50.0 µM) it was 91.7% (active). Moreover, the growth inhibition in experiment [5] (setting [7]) was -3%; in experiment [5] (setting [8]), 88% (active); in experiment [5] (at 50.0 µM), 94.7% (active); in experiment [6] (setting [7]), 31%; in experiment [6] (setting [8]) it was 91% (active); in experiment [6] (at 50.0 µM), 93.2% (active).

Turning to `Oc1cccc(NCSc2ccc(Cl)cc2)c1`, the growth inhibition in experiment [1] (setting [7]) was -4%; in experiment [1] (setting [8]), 95% (active); in experiment [1] (at 50.0 µM), 93.3% (active); in experiment [2] (setting [7]), -3%; in experiment [2] (setting [8]), 95% (active); in experiment [2] (at 50.0 µM) it was 95.2% (active). Moreover, the growth inhibition in experiment [3] (setting [7]) is -9%; in experiment [3] (setting [8]), 95% (active); in experiment [3] (at 50.0 µM) it was 96.2% (active); in experiment [4] (setting [7]), -5%; in experiment [4] (setting [8]) it was 91% (active); in experiment [4] (at 50.0 µM) it was 92.5% (active). Also, the growth inhibition in experiment [5] (setting [7]) was -3%; in experiment [5] (setting [8]), 93% (active); in experiment [5] (at 50.0 µM) it was 94.1% (active); in experiment [6] (setting [7]), -1%; in experiment [6] (setting [8]) it was 91% (active); in experiment [6] (at 50.0 µM), 94% (active).

The record behind these values is PubChem BioAssay (NCI).
